Results as given in PubChem BioAssay (NCI).
About 83,000 compounds went through this panel and 20% of them were active in at least one assay; those are over-represented in the sample as a whole.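 Plates (96-well) were seeded with cells, treated with compound at one concentration, and incubated for 48 hours before percent growth was determined.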 Activity calls are given as the source filed them. The calls were made as follows: active = growth percent below 10; inactive = the rest.

How the values were obtained:
Assay in all cases: NCI-60 one-dose screen, 48 h (100 = growth as untreated, 0 = no growth, -100 = all killed)
Settings in all cases: 10 µM unless noted
[1] = system: NCI-H23 lung
[2] = system: NCI-H226 lung
[3] = system: NCI-H322M lung
[4] = system: HOP-62 NSCLC
[5] = system: NCI-H460 lung
[6] = system: NCI-H522 lung
[7] = system: 786-0 renal
[8] = system: COLO 205 colon
[9] = system: DU-145 prostate
[10] = system: K-562 leukemia
[11] = system: MALME-3M melanoma
[12] = system: MDA-MB-231 breast
[13] = system: RXF 393 renal
[14] = system: SF-268 CNS
[15] = system: SF-295 CNS
[16] = system: SF-539 CNS
[17] = system: UACC-257 melanoma
[18] = system: HCT-15 colon
[19] = system: M14 melanoma

Measured: growth

CCCCCCCC/C=C/CCCCCCCC1=NC(C)(C)CN1CCO
active: [4] 6.19% | [5] -39.5% | [6] -45.2% | [8] -63.9% | [10] -51.6% | [12] 9.49% | [13] -23.4% | [16] -5.97% | [18] -34.9%
inactive: [1] 47.1% | [2] 83.3% | [3] 50.8% | [7] 32.3% | [9] 64.5% | [11] 64.9% | [14] 46% | [15] 30.2% | [17] 20.1%

CN1CCCC1c1cccnc1 (centres undefined)
inactive: [2] 96.4% | [3] 105% | [4] 113% | [5] 98.6% | [6] 17.3% | [7] 108% | [8] 105% | [9] 110% | [10] 106% | [11] 128% | [12] 97.3% | [14] 111% | [15] 124% | [16] 85.2% | [19] 119% | [18] 100%
active: [1] 2.54%

Cc1cc(NCCCNc2ccnc3cc(Cl)ccc23)nc(N2CCN(C)CC2)n1
active: [6] 4.29% | [10] 8.07% | [16] -18.8%
inactive: [1] 95.1% | [2] 75.3% | [3] 56.4% | [4] 62.7% | [5] 24.1% | [7] 78.7% | [8] 48.1% | [9] 78.2% | [11] 59.2% | [12] 53.8% | [14] 70.7% | [15] 61% | [17] 50.4% | [18] 43.6%

CCS(=O)(=O)OCCCl
inactive: [1] 22.4% | [2] 98.4% | [3] 103% | [4] 108% | [5] 107% | [6] 14.3% | [7] 96.5% | [8] 102% | [9] 116% | [10] 122% | [11] 113% | [12] 118% | [14] 107% | [15] 97.2% | [16] 94.9% | [17] 72.1% | [19] 116% | [18] 92.9%

CCOc1nc(-c2ccccc2)cc2c(O)c(-c3nnco3)[nH]c(=O)c12
active: [6] 5.8%
inactive: [1] 63.1% | [2] 64.2% | [3] 65.3% | [4] 47.9% | [5] 28.2% | [7] 57.9% | [8] 72.2% | [9] 50.8% | [10] 39.3% | [11] 59.9% | [12] 38.7% | [14] 52.5% | [15] 36% | [16] 54.9% | [17] 11.8% | [19] 59.4% | [18] 23.5%

CCN(CC)CCOc1ccc(C2=C(c3ccccc3)CCc3cc(OC)ccc32)cc1
inactive: [2] 58.6% | [3] 17.6% | [9] 41.3% | [14] 33.1%
active: [1] -11.6% | [4] -74.9% | [5] -55.9% | [6] -25.3% | [7] -82.3% | [8] -69.6% | [10] -31% | [11] -91.4% | [12] -2.94% | [15] -72.7% | [16] -17.4% | [19] -63.6% | [18] 6.79%

Cc1cccc(Cl)c1NC(=O)c1ccc2nc(NC(=O)NC3CC(C)(C)NC(C)(C)C3)sc2c1
active: [10] 9.24%
inactive: [1] 91% | [2] 103% | [3] 81.8% | [4] 68.3% | [5] 101% | [6] 88.6% | [7] 84.6% | [8] 15.3% | [9] 103% | [11] 82.2% | [12] 54% | [13] 35.8% | [14] 70.4% | [15] 79.7% | [16] 41.8% | [19] 93.6% | [18] 103%

CO[C@H]1/C=C/O[C@@]2(C)Oc3c(C)c(O)c4c(O)c(c(/C=N/N5C(C)CN(Cc6ccccc6)CC5C)c(O)c4c3C2=O)NC(=O)/C(C)=C\C=C\[C@H](C)[C@H](O)[C@@H](C)[C@@H](O)[C@@H](C)[C@H](OC(C)=O)[C@@H]1C (some centres undefined)
inactive: [1] 14.7% | [2] 68.1% | [3] 121% | [4] 89.1% | [5] 54.9% | [7] 68.7% | [8] 80.1% | [9] 81.6% | [10] 203% | [11] 108% | [12] 102% | [14] 92.6% | [15] 41.1% | [16] 85.8% | [17] 117% | [19] 89.9% | [18] 57.5%
active: [6] -12.5%

COc1ccc(/C=N/NC(=O)c2ccc(S(C)(=O)=O)cc2)cc1OC
inactive: [1] 102% | [2] 93.5% | [3] 92.1% | [4] 97.2% | [5] 109% | [6] 84.4% | [7] 99.5% | [8] 107% | [9] 99.8% | [10] 80.9% | [11] 107% | [12] 106% | [13] 104% | [14] 102% | [15] 100% | [16] 105% | [19] 99.4% | [18] 102%
